Screening data from PubChem BioAssay.
A selection: hits, their analogues and other compounds. The true share with any hit is near 2.4%.
POLI inh = qHTS for Inhibitors of Polymerase Iota; DNA polymerase iota (Homo sapiens), Q9UNA4; Pol iota fluorescent replication assay, 10 min; Potency, µM (titrated, usually from 115 µM), without a hit: top-dose activity, negative = inhibition, actives largely listed as inhibitors; 390,000 compounds, 1% hits; AID 588590, 2011
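Pol iota at 10 nM preincubated 15 min with compounds at room temperature; reaction started with fluorescent substrate, 50 nM final. Fluorescence read kinetically at 0 and 10 min; buffer-only wells as negative control.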
FEN1 inhibitor = qHTS Assay for the Inhibitors of Human Flap endonuclease 1 (FEN1) | 390,000 compounds, 0.35% hits | Potency, µM (highest dose often 114 µM), inactives show at the highest dose activity change, negative = inhibition, usual class: inhibitors | Recombinant FEN1 flap cleavage, fluorescence, 15 min | AID 588795, 2011 | P39748; further: on the % scale 0 is the no-effect control and ±100 the full control effect; nearly all actives have a fitted effect of over 65% in size
Target sequence (P39748 whole entry, looked up): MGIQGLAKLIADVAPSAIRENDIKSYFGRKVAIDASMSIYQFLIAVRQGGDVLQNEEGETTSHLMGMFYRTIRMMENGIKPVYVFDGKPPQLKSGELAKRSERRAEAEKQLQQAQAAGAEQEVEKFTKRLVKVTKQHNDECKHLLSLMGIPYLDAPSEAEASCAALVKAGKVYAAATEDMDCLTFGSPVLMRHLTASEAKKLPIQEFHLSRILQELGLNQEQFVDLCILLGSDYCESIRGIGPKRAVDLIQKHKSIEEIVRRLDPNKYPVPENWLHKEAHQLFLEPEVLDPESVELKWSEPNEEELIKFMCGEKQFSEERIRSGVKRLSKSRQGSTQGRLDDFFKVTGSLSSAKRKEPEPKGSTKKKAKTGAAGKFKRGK
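In this screen, 50 nM flap DNA substrate was added to 10 nM FEN1 pretreated with compound for 15 min at room temperature; cleavage was followed with reads at 0 and 15 min, and Hill fitting gave concentration–response parameters.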
Pol eta inh-1 = qHTS for Inhibitors of Polymerase Eta; DNA polymerase eta (Homo sapiens), Q9Y253; AID 588591, 2011; recombinant Pol eta, fluorescent DNA replication assay; 390,000 compounds, 1.2% hits; Potency, µM (titrated, usually from 114 µM), for the others: top-dose activity change, negative = inhibition, most hits filed as inhibitors; further: on the % scale 0 is the no-effect control and ±100 the full control effect
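Pol eta at 10 nM preincubated with compounds 15 min at room temperature; reaction started with fluorescent substrate (50 nM final) and read kinetically at 0 and 10 min.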
WRN inhibitor = qHTS for Inhibitors of WRN Helicase | Bifunctional 3'-5' exonuclease/ATP-dependent helicase WRN (Homo sapiens), Q14191 | WRN helicase unwinding, fluorescent forked duplex, kinetic | Potency, µM (highest dose often 114 µM), for inactives: at the top dose activity change, negative = inhibition, most hits filed as inhibitors | 360,000 compounds, 0.46% hits | AID 651768, 2012; further: on the % scale 0 is the no-effect control and ±100 the full control effect; nearly all actives have a fitted effect of over 55% in size
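WRN at 20 nM final preincubated with compound 15 min at room temperature; reaction started with 100 nM fluorophore/quencher forked duplex oligonucleotide and 2 mM ATP final. Unwinding followed kinetically by red fluorescence (ex 525, em 598 nm).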
POLB inh = qHTS Assay for Inhibitors of DNA Polymerase Beta; P06746; Pol beta primer extension/strand displacement, fluorescence kinetic; AID 485314, 2010; 340,000 compounds, 1.3% hits; Potency, µM (doses to about 114 µM), inactives show at the highest dose activity change, negative = inhibition, usual class: inhibitors; further: on the % scale 0 is the no-effect control and ±100 the full control effect
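Values derive from four-parameter Hill fits of normalized kinetic data: reads at 0 and 10 min following addition of 50 nM substrate to 10 nM Pol beta preincubated 15 min with compound.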
Pol kappa inh-1 = qHTS for Inhibitors of Polymerase Kappa; DNA polymerase kappa (Homo sapiens), Q9UBT6; purified Pol kappa, fluorescent DNA synthesis assay, 10 min; Potency, µM (series often up to 107 µM), for the others: at the highest dose activity, negative = inhibition, hits mostly inhibitors; 400,000 compounds, 0.53% hits; further: on the % scale 0 is the no-effect control and ±100 the full control effect
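Kinetic fluorescence screen: compound preincubated 15 min RT with 10 nM enzyme; 50 nM substrate (final) initiates; reads at 0/10 min.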
Pol kappa inh-2 = qHTS for Inhibitors of Polymerase Kappa: Confirmatory Assay for Cherry-picked Compounds. shares compounds with Pol eta inh-1. Potency, µM, hits mostly inhibitors. purified Pol-kappa, fluorescent strand-displacement substrate. 920 compounds, 76% hits
Pol eta inh-2 = qHTS for Inhibitors of Polymerase Eta: Confirmatory Assay for Cherry-picked Compounds | Potency, µM, hits mostly inhibitors | 2,600 compounds, 64% hits | shares compounds with Pol eta inh-1 | Pol eta primer extension, TAMRA/BHQ fluorescence, 10 min
Numbers without * were called inactive; u = inconclusive; x = no result shown; [ ] = remark or other dose. The call rests on the fitted dose curve; in most records, active means well fitted curve in the direction sought with a large enough effect; inconclusive means small, poorly fitted or top-dose-only effect, or another doubt; inactive means no such curve, though single readings can be large; an effect the other way counts as inactive or inconclusive. Potency means the concentration at half of the fitted maximal effect.

SMILES | POLI inh | FEN1 inhibitor | Pol eta inh-1 | WRN inhibitor | POLB inh | Pol kappa inh-1 | Pol eta inh-2 | others
Nc1ccc(-c2nc3ccccc3[nH]2)cc1 | 23.4% | 6.6% | -20.5% | -6.5% | u | -0.6% | x
Cn1c(=O)c2c(-c3ccccc3)n(-c3ccccc3Br)cc2n(C)c1=O | x | x | x | -2.5% | x | x | x
CCC(=O)N1CCc2cc(Br)cc(S(=O)(=O)CCC(=O)NCCc3ccccc3Cl)c21 | -14.6% | 15.8% | u | x | u | -18.9% | 75.7* | Pol kappa inh-2=33.6*
O=C(O)c1ccc(/C=C/c2nc3sc4c(c3c(=O)[nH]2)CCC4)cc1 | 14.1µM* | -15.1% | 22.4µM* | -35.9% | -10.6% | u | u
CC(=O)Nc1ccc(NC(=S)NC(=O)/C=C/c2ccco2)cc1 | u | 50.1µM* | 28.2µM* | u | -2.8% | 44.7µM* | 60.1*
CCOC(=O)c1c(C)[nH]c(CCC(=O)Nc2ccc(C)c(F)c2)c1C | 10.9% | 12.8% | -13.3% | x | -11.4% | -17.3%[60.1 µM] | x
O=C(NCCC1=CCCCC1)c1ccc2c(c1)N(Cc1cccc(Cl)c1)C(=O)c1ccccc1S2(=O)=O | -28.2% | -5.8% | 0.1% | x | -20.7% | -7.5%[60.1 µM] | x
COc1ccc(/C=N/Nc2nc(C(=O)O)cs2)cc1 | 20µM* | 1.4% | 31.6µM* | -14.0% | u | u | u
COc1cccc(NC(=S)NC(=O)/C=C/c2ccco2)c1 | 28.2µM* | -9.4% | 44.7µM* | u | 39.8µM* | u | 47.8* | Pol kappa inh-2=16.8*
CCOC(=O)Cc1csc(NC(=O)NC2(C(F)(F)F)Oc3cc(Cl)c(Cl)cc3O2)n1 | -10.1% | 7.3% | -20.0% | -17.0% | -7.2% | 20µM* | x | Pol kappa inh-2=10.6*
COc1ccc2nc(N3C(=O)/C(=C/c4ccccc4)NC3=S)sc2c1 | -11.1% | -16.1% | 31.6µM* | -28.5% | u | -2.1% | x | Pol kappa inh-2=u
CNCc1ccccc1Sc1cccc(O)c1 | 113.4% | -2.2% | 2.7% | -10.0% | 14.0% | -17.9% | x
Cc1ccc(Cl)cc1N1CCN(C(=O)CN(c2ccccc2)S(=O)(=O)N(C)C)CC1 | 25.1µM* | -14.0% | 50.1µM* | -10.8%[11.6 µM] | 10µM* | u | x | Pol kappa inh-2=u
CCCCC[C@H](C)N1C[C@@H](COCc2ccccc2)Oc2cc(N3CCC[C@H]3C(N)=O)ccc2S1(=O)=O | x | x | x | -11.7% | x | x | x
O=C(O)/C(=C/c1ccco1)NC(=O)c1ccccc1 | u | -14.5% | 11.2µM* | -16.4% | 39.8µM* | -38.6% | u | Pol kappa inh-2=47.4*
CCS(=O)(=O)N1CCc2cc(C(=O)Nc3cccc(C(C)=O)c3)ccc21 | 15.9% | 3.8% | 0.9% | x | -24.3% | -4.2% | x
COc1ccc(-c2csc(C(C)(O)c3cccc(F)c3)n2)cc1OC (configuration not stated) | x | x | x | -4.0% | x | x | x
O=C(CN1CCN(S(=O)(=O)c2ccc(F)cc2)CC1)c1ccc(O)c(O)c1 | 50.5% | -3.3% | -6.2% | -2.9% | -29.9% | -11.5% | x
COc1cc(/C=C/C(=O)O)ccc1S(=O)(=O)N1CCCc2ccccc21 | 5.3% | 5.0% | 4.3% | -6.3% | 22.7% | -18.9% | x
COC1=CC(=Cc2c(N)n3nc(CC(=O)N4CCOCC4)sc3nc2=O)C=C(OC)C1=O | 22.4µM* | -19.5% | 20µM* | u | u | 79.4µM* | u
COc1cc2c(NC3CCN(C)CC3)nc(N3CCN(C)CC3)nc2cc1OCCOCCN(C)C | -3.0% | u | x | x | x | -2.5% | x
Nc1nnc(CC(=O)N/N=C/c2cc([N+](=O)[O-])cc(Br)c2O)s1 | u | -31.5% | u | 56.2µM* | u | 50.1µM* | u | Pol kappa inh-2=47.4*
Cc1ccc(-c2nnc3c4ccccc4c(C)nn23)cc1NC(=O)CN1CCOCC1 | x | x | x | x | -2.9% | x | x
Cc1cc(C)cc(NS(=O)(=O)c2ccc3[nH]cc(C(=O)NCCc4ccccc4)c(=O)c3c2)c1 | -1.4% | -1.3% | -5.7% | x | 2.4% | 4.8% | x
CC(=O)N(C(C)=O)c1ncn(C)c1S(=O)(=O)Nc1ccccc1 | 89.4% | -6.6% | -15.7% | -23.7% | x | -1.4% | x
SMILES | POLI inh | FEN1 inhibitor | Pol eta inh-1 | WRN inhibitor | POLB inh | Pol kappa inh-1 | Pol eta inh-2 | others
COc1cccc(-c2noc(COc3ccccc3Cl)n2)c1 | 13.1% | -5.6% | -24.4% | x | 3.6% | -1.5% | x
Cc1oc(-c2ccc(C(=O)NC(C)c3ccccc3)cc2)nc1CS(=O)(=O)c1ccccc1 (configuration not stated) | 17.4% | -8.6% | 0.5% | x | u | 10.4% | x
COc1ccc(/C=C/C(=O)O)cc1S(=O)(=O)N1CCCc2ccccc21 | -0.3% | -1.2% | 44.7µM* | -6.2%[11.6 µM] | u | -40.3% | 60.1*
Cc1ccc(Nc2c([N+](=O)[O-])ccc3nonc23)c(C)c1 | 4.7% | 12.1% | -24.5% | -5.1% | 8.5% | -15.9% | x
COC(=O)[C@]12CCCCC=C1N(Cc1ccc3c(c1)OCO3)C(=O)[C@H](CC(=O)NCCC(C)C)C2 | x | x | x | -0.4% | x | x | x
COc1ccc(C(=O)NNC(=O)Cc2coc3cc(OC)ccc23)cc1 | u | 0.3% | 20µM* | -35.5% | x | u | u
CCCCN(CCCC)C(=O)c1c[nH]c2ccc(S(=O)(=O)Nc3cccc(Cl)c3C)cc2c1=O | 79.4µM* | 2.4% | 39.8µM* | x | 35.5µM* | -15.3%[60.1 µM] | 75.7* | Pol kappa inh-2=15*
C/C(=N\Nc1ccc(Cl)c(C(=O)O)c1)c1cccc2ccccc12 | 15.8µM* | -4.3% | 7.94µM* | u | 28.2µM* | u | 26.9*
O=C(CN1C(=O)S/C(=C\c2cccn2-c2ccc(C(=O)O)cc2)C1=O)Nc1ccc(F)cc1 | x | x | x | x | x | x | 30.1*
Cc1cc(S(=O)(=O)C(CNC(=O)COc2ccccc2)c2cccs2)ccc1F (configuration not stated) | -19.5% | -17.1% | 6.5% | x | 1.7% | -1.8%[60.1 µM] | x
Cc1ccc(C)n1-c1nc(=S)[nH][nH]1 | u | -14.1% | 44.7µM* | u | -1.7% | 28.2µM* | 75.7*
